According to PubChem BioAssay:
Calls of active or inactive are those of the source.

How the values were obtained:
[1] = target: Albumin (Bos taurus) (UniProt P02769); assay: bovine serum albumin binders on microarray, profiling panel, artefact control for SMM control protein annotation, biochemical, small-molecule microarray, Alexa647 label, 635/667 nm fluorescence (AID 1118); conditions: BSA-A647 binding, fluorescence 635 nm, higher = more signal;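 also: score merges 667 nm emission intensity and signal-to-noise per printed compound spot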
[2] = small-molecule microarray binders of probe aXIP, primary screen, biochemical, NeuroSMM set, 635/667 nm fluorescence (AID 1119); conditions: higher = more signal, called active from +8 up or from −8 down;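 also: probe is the protein aXip251-270 applied at 1 µg/mL to compound-printed slides; binding of probe to printed compounds measured as 667 nm fluorescence plus signal to noise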
[3] = small-molecule binders of probe aNOTCH3, primary screen, biochemical, small-molecule microarray, 635/667 nm fluorescence (AID 1120); conditions: higher = more signal;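 also: probe is a biotin-tagged antibody raised against NOTCH3 rather than NOTCH3 protein; score merges spot fluorescence near 667 nm with spot signal to noise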
[4] = small-molecule binders of probe aNOTCH2, primary screen, biochemical, small-molecule microarray, 635/667 nm fluorescence (AID 1121); conditions: higher = more signal;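 also: score merges feature fluorescence read at 667 nm with its signal to noise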
[5] = target: Carbonic anhydrase 2 (Homo sapiens) (UniProt P00918); assay: CAII small-molecule binders, profiling panel, biochemical, small-molecule microarray, Alexa647-labelled CAII (AID 1122); conditions: CAII-A647 binding fluorescence, higher = more signal
[6] = COS7 lysate on small-molecule microarray, probe aHis, 635 nm (AID 1123); conditions: COS7 cell lysate, fluorescence, higher = more signal;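 also: z-score combines 667nm fluorescence intensity with signal-to-noise per printed compound spot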
[7] = compound binding in COS7 lysate, probe aLAP1, primary screen, cell lysate, small-molecule microarray (AID 1124); conditions: probe aLAP1, fluorescence, higher = more signal;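 also: lysate comes from COS7 cells expressing LAP1 and is applied at 0.3 µg/mL; score merges spot fluorescence near 667 nm with signal-to-noise over triplicate slides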
[8] = tested on: Sam68 (KHDRBS1); assay: Sam68 small-molecule binders, primary screen, biochemical, small-molecule microarray, 635 nm fluorescence (AID 1125); conditions: small-molecule microarray binding, higher = more signal;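 also: score merges 667 nm channel intensity with signal to noise over triplicate slides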
[9] = tested on: Chordin-like protein 2 (CHRDL2); assay: CHRDL2 small-molecule binders, primary screen, biochemical, small-molecule microarray, 635 nm fluorescence (AID 1126); conditions: small-molecule microarray binding, fluorescence 635 nm; higher = more signal;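 also: printed compound slides probed with Chrdl2 protein at 4 µg/mL for 1 h at 4 C; score merges 667 nm emission intensity with signal to noise over three replicate slides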
[10] = target: Concanavalin-A (Canavalia ensiformis) (UniProt P02866); assay: ConA small-molecule binders, primary screen, artefact control for SMM control protein annotation, biochemical, small-molecule microarray, Alexa647 label, 635 nm (AID 1127); conditions: ConA-A647 binding fluorescence, higher = more signal;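 also: z combines 667 nm emission intensity with signal-to-noise across three replicate slides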
[11] = anti-His antibody binders, primary screen, artefact control for SMM control protein annotation, biochemical, small-molecule microarray, 635 nm fluorescence (AID 1128); conditions: anti-His Alexa647 antibody binding, higher = more signal;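 also: score merges feature fluorescence with signal-to-noise for each printed compound spot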
[12] = tested on: Human papillomavirus type 1a E7 protein (residues 1-88); assay: HPV1a E7 small-molecule binders, primary screen, biochemical, small-molecule microarray, residues 1-88, 635 nm (AID 1129); conditions: small-molecule microarray binding, fluorescence 635 nm; higher = more signal
[13] = target: Focal adhesion kinase 1 (Homo sapiens) (UniProt Q05397); assay: small-molecule microarray binders of FAK, primary screen, biochemical, 635/667 nm fluorescence, BSA, DTT (AID 1130); conditions: PTK2 binding, 635 nm fluorescence, higher = more signal;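 also: composite of spot emission at 667 nm and signal to noise over triplicate slides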
[14] = tested on: Fibrinogen (Alexa647-labelled); assay: fibrinogen binders on compound microarrays, profiling panel, artefact control for SMM control-protein annotation, biochemical, small-molecule microarray, 635/667 nm fluorescence (AID 1131); conditions: fibrinogen-A647 binding fluorescence, higher = more signal;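 also: z-score merges 667 nm fluorescence with per-spot signal-to-noise over triplicate slides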
[15] = target: Follistatin (Homo sapiens) (UniProt P19883); assay: follistatin binders on small-molecule microarrays, primary screen, biochemical, small-molecule microarray, 635/667 nm fluorescence (AID 1132); conditions: FST binding, 635 nm fluorescence, higher = more signal
[16] = target: Fibroblast growth factor 2 (Homo sapiens) (UniProt P09038); assay: FGF2 binders on small-molecule microarrays, primary screen, biochemical, small-molecule microarray, 635/667 nm fluorescence (AID 1133); conditions: small-molecule microarray binding, FGF2, fluorescence 635/667; higher = more signal
[17] = mitochondrial membrane potential change in A549 cells, profiling panel, cell-based, JC-1 fluorescence, basal, 24 h, 100 nL (AID 1138); conditions: higher = more signal;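 also: A549 lung adenocarcinoma cells under basal conditions with no added stimulus; test concentration not given here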
[18] = tested on: Lefty1; assay: Lefty1 binders on small-molecule microarrays, primary screen, biochemical, small-molecule microarray, 635/667 nm fluorescence (AID 1139); conditions: small-molecule microarray binding, fluorescence 635/667; higher = more signal
[19] = tested on: wheat germ agglutinin (Triticum aestivum), Alexa647-labelled; assay: wheat germ agglutinin binders on compound microarrays, profiling panel, artefact control for SMM control-protein annotation, biochemical, small-molecule microarray, 635/667 nm fluorescence (AID 1140); conditions: WGA-A647 binding, 635 nm fluorescence, higher = more signal;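 also: score merges 667 nm feature emission with signal to noise over triplicate slides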
[20] = target: Luciferin 4-monooxygenase (Photinus pyralis) (UniProt P08659); assay: firefly luciferase enzyme inhibitors, primary screen, biochemical, luminescence, purified enzyme, 2006 set (AID 1141); conditions: SteadyGlo luminescence, 30 min, higher = more signal, called active from +8 up or from −8 down;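 also: cell-free assay with purified firefly luciferase at 100 ng per well in PBS; test concentration not given here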
Chain of Luciferin 4-monooxygenase (Photinus pyralis) (P08659 whole entry, looked up): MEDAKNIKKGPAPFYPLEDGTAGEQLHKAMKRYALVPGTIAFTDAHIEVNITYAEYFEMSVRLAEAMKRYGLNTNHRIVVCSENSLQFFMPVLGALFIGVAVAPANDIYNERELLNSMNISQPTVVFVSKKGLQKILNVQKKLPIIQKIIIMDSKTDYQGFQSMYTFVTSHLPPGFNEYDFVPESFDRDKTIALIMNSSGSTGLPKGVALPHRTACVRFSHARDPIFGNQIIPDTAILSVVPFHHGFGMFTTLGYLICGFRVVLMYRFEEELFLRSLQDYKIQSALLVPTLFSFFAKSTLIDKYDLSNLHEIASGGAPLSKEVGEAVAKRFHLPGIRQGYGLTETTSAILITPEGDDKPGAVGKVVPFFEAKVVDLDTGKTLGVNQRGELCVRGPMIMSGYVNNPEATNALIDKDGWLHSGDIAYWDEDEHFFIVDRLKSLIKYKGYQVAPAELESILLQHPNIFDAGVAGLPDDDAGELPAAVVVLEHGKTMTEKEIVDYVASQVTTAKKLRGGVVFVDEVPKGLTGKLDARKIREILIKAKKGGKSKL

Chain of Albumin (Bos taurus) (P02769 whole entry, looked up): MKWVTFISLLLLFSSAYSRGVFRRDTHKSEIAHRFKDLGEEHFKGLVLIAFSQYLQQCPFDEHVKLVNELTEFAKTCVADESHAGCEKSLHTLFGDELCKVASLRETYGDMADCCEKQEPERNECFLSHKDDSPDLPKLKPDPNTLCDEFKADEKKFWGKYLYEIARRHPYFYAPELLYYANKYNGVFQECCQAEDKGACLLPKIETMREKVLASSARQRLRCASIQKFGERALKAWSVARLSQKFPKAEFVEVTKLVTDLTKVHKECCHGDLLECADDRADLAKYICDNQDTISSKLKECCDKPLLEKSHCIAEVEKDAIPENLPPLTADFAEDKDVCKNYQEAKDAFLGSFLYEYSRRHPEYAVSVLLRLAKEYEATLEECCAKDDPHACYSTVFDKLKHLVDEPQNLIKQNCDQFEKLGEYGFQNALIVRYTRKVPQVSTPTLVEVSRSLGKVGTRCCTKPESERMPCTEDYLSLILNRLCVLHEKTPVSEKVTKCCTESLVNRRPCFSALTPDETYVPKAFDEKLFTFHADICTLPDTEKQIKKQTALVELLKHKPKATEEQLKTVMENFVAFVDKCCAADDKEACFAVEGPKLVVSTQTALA
Chain of Fibroblast growth factor 2 (Homo sapiens) (P09038 whole entry, looked up): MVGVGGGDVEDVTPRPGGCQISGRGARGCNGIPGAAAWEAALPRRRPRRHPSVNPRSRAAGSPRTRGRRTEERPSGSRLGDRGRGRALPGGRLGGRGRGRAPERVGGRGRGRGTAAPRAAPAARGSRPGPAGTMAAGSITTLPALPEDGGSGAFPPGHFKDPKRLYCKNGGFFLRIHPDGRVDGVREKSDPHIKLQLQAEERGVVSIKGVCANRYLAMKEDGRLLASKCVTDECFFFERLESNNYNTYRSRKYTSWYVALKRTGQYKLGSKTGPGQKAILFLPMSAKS
Chain of Concanavalin-A (Canavalia ensiformis) (P02866 whole entry, looked up): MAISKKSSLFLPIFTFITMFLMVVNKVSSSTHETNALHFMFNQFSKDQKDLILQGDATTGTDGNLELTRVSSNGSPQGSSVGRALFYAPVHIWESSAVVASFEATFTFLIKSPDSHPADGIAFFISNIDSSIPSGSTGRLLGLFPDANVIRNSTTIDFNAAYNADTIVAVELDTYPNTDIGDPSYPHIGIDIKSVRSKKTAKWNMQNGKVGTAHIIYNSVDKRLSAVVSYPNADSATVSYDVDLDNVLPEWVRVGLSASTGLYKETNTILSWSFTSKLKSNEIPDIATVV
Chain of Follistatin (Homo sapiens) (P19883 whole entry, looked up): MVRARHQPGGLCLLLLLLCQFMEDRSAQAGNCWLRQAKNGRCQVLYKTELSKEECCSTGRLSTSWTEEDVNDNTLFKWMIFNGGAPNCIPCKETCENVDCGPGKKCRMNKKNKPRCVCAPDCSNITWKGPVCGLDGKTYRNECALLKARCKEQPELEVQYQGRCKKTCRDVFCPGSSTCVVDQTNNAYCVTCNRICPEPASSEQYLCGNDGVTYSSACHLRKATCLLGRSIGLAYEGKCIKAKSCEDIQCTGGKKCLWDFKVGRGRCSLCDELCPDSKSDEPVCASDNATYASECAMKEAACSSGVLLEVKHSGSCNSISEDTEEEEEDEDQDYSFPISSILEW
Chain of Focal adhesion kinase 1 (Homo sapiens) (Q05397 whole entry, looked up): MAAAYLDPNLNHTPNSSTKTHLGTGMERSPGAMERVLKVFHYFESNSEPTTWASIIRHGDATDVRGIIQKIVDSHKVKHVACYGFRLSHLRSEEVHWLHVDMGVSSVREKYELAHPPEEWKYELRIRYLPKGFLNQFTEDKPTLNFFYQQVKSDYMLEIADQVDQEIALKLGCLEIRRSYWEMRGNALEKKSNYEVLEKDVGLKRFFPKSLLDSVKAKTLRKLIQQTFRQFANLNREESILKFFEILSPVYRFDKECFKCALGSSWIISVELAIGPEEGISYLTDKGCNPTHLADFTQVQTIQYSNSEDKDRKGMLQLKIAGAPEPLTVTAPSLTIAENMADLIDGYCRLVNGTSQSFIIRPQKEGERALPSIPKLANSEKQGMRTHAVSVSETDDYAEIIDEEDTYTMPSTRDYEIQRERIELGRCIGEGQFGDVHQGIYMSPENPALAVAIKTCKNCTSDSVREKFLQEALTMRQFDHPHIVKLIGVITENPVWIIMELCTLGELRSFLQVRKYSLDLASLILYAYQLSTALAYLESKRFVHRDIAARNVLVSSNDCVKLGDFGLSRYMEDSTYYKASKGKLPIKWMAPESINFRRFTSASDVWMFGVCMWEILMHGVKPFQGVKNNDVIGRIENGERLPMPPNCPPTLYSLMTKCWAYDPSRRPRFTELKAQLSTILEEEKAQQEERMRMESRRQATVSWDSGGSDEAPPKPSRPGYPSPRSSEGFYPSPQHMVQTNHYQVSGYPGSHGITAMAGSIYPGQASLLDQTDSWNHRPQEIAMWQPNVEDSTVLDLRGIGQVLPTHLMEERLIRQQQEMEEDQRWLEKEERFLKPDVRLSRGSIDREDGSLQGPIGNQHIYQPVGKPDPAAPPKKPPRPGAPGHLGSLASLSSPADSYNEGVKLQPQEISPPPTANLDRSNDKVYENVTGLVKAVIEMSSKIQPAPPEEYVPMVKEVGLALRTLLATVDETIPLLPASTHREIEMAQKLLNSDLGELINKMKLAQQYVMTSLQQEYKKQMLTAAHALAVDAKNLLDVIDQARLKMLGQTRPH

Compound	composite z-score [1]	composite Z-score [2]	composite z-score [3]	composite z-score [4]	composite z-score [5]	composite z-score [6]	composite z-score [7]	composite z-score [8]	composite z-score [9]	composite z-score [10]	composite z-score [11]	composite z-score [12]	composite z-score [13]	composite z-score [14]	composite z-score [15]	composite z-score [16]	z-score [17]	composite z-score [18]	composite z-score [19]	z-score [20]
CC(C)C[C@@H]1NC(=O)[C@H]2C[C@@H](C(=O)O)[C@@H](c3ccc(O)cc3)N2C1=O	0.111	-0.2 (inactive)	-0.0311	-0.0586	0.419	0.666	-0.79	0.62	0.51	0.684	3.44	-0.526	-0.199	-0.0448	1.34	0.85	-0.986	0.874	0.242	-1.2 (inactive)
COc1ccc(-c2nc3c(c4c2C[C@H](C)OC4)CN(CCC(C)C)CC3)cc1	0.556	0.292 (inactive)	-0.166	-0.0167	0.441	0.455	-0.177	1.23	0.348	0.928	0.998	1.14	0.233	0.809	0.653	0.491	2.72	0.67	0.642	-0.793 (inactive)
CC(C)OC(=O)C=C1C[C@@H](c2ccc(C#N)cc2)O[C@@H](c2ccc(C#N)cc2)O1	0.992	0.914 (inactive)	0.725	0.0186	0.693	3.07	0.148	1.32	-0.595	1.15	1.48	1.22	0.704	0.978	1.31	0.267	-0.356	0.48	0.972	-0.178 (inactive)
N#Cc1ccc(NN2C(C(O)c3cc(C(F)(F)F)cc(C(F)(F)F)c3)C=CC3C(=O)N(c4ccccc4)C(=O)C32)cc1 (stereo not given)	0.996	0.239 (inactive)	0.425	0.0388	0.612	2.82	0.557	1.33	-0.904	1.19	0.94	1.17	0.756	0.932	1.11	-0.477	0.277	0.265	1.16	-0.514 (inactive)
COCCOC(=O)N1C(=O)[C@@]2(c3cc(C#Cc4ccc(OC)cc4)ccc31)[C@H](c1ccc(O)cc1)N1[C@H](c3ccccc3)[C@H](c3ccccc3)OC(=O)[C@H]1[C@@H]2C(N)=O	0.595	0.0583 (inactive)	0.357	-0.108	0.48	1.52	0.364	1.29	0.356	1.12	0.308	1.17	0.126	0.972	1.3	0.852	-1.47	0.728	0.779	0.556 (inactive)
COC(=O)[C@H](C)NC(=O)CCC1CC(OC(=O)NCCc2ccc(F)cc2)CC2(CCCC(COC(=O)NCCc3ccc(Cl)cc3)O2)O1 (stereo not given in full)	-0.167	0.65 (inactive)	0.0573	-0.0261	0.0606	0.925	0.0391	1.07	1.09	0.925	0.225	0.966	0.167	0.873	0.646	1.05	0.994	1.25	0.766	0.0182 (inactive)
CN(C)C(=O)[C@@]1(Cc2ccccc2)N=C(c2ccc(OCCCO)cc2)O[C@H]1c1ccccc1CN=[N+]=[N-]	0.968	1.29 (inactive)	0.329	0.319	0.587	2.49	0.797	1.29	-0.25	1.14	3.27	1.25	0.254	1.02	1.37	1.18	1.97	0.485	1.25	-0.088 (inactive)
CCN1C(=O)[C@H]2[C@H]3[C@H](O)[C@H](O)CC(=NOCc4ccccc4)[C@H]3CC[C@H]2C1=O	-0.0796	0.0894 (inactive)	0.0258	-0.041	0.336	0.452	0.491	-0.144	0.248	0.21	-0.364	0.359	0.155	0.443	0.213	0.22	-0.442	0.228	-0.077	0.243 (inactive)
O=C1[C@H]2[C@H]3[C@H](O)[C@H](O)CC(=NOCc4ccccc4)[C@H]3CC[C@H]2C(=O)N1C[C@@H]1CCCO1	0.5	0.324 (inactive)	0.132	-0.12	0.432	0.469	0.491	0.232	0.312	0.652	0.216	0.586	-0.0074	0.953	0.393	1.12	-0.877	0.249	0.352	0.949 (inactive)
COCC(=C=CC[C@@H](O)c1ccccc1OCCO)CCO	-0.0934	0.493 (inactive)	0.0596	-0.0811	0.763	0.994	-0.0546	0.567	0.22	-0.192	0.0272	0.534	0.208	0.664	0.768	1.46	1.51	0.409	-0.0571	-2.02 (inactive)
C#CCCCON=C1C[C@@H](O)[C@@H](O)[C@@H]2[C@@H]3C(=O)N([C@@H](C)c4ccccc4)C(=O)[C@@H]3CC[C@H]12	0.161	-0.26 (inactive)	0.0494	-0.0554	-0.0339	-0.0684	0.0595	0.513	0.523	0.282	0.449	0.621	0.48	0.778	0.615	0.594	-0.887	0.535	0.203	0.794 (inactive)
CCOC(=O)CCN1C(=O)[C@H]2[C@H]3[C@H](O)[C@H](O)CC(=O)[C@H]3CC[C@H]2C1=O	0.132	0.466 (inactive)	0.0282	-0.0986	-0.214	0.197	-0.386	0.321	0.454	0.528	0.683	0.676	-0.186	0.29	0.369	0.364	-0.648	0.413	0.125	0.524 (inactive)
C=CCOC(=O)[C@H]1[C@@H]2C(=O)O[C@@H](c3ccccc3)[C@@H](c3ccccc3)N2[C@@H](c2ccc(OCCOC(=O)[C@H]3C[C@H]4C(=O)N5CCC[C@H]5C(=O)N4[C@H]3c3cccc(OCCO)c3)cc2)[C@]12C(=O)Nc1ccc(I)cc12	0.898	1.9 (inactive)	1.36	0.554	0.879	3.06	1.25	1.29	1.24	1.23	3.59	1.25	-0.259	0.97	1.46	1.68	0.445	1.37	1.5	0.108 (inactive)
O=C1[C@H]2[C@H]3[C@H](O)[C@H](O)CC(=NOCc4ccccc4)[C@H]3CC[C@H]2C(=O)N1c1cccc(Oc2ccccc2)c1	0.442	-0.171 (inactive)	0.0793	-0.161	0.144	1.14	0.229	1.05	-0.0086	0.707	0.623	1.09	0.333	0.796	0.663	1.23	0.12	0.772	0.623	0.549 (inactive)
COC(=O)[C@@]1(Cc2ccc(F)cc2)[C@@H]2C(=CC(=O)[C@H]2CC(=O)C(=O)N(C)C)CN1C(=O)c1ccccc1	0.979	-1.12 (inactive)	0.476	0.308	0.785	3.01	0.663	1.21	0.13	1.16	2.36	1.26	1.09	0.981	0.635	-0.54	0.589	-0.421	0.847	1.24 (inactive)
CC(=O)OC[C@H]1O[C@@H](ON=C[C@@H](C)[C@H](OCc2ccccc2)C(C)C)[C@H](OC(C)=O)[C@@H](OC(C)=O)[C@@H]1OC(C)=O	-0.25	0.0474 (inactive)	-0.0672	-0.159	-0.934	-0.0857	-0.246	0.96	-0.838	0.468	0.133	-0.19	-0.0838	-0.562	-1	0.225	1.32	-0.207	-0.0716	0.0242 (inactive)
COc1cccc([C@H]2Oc3ccc(OC)cc3C(=NOC(C)CN3CCCc4nc(C)c(C)cc43)[C@@H]2O)c1 (stereo not given in full)	-0.605	0.904 (inactive)	0.119	-0.0527	0.431	0.298	0.532	1.14	0.414	-1.16	2.41	0.857	0.394	-0.712	0.073	0.125	0.128	0.809	-0.299	0.149 (inactive)
O=C(CS)NCCCCCNC(=O)[C@@H]1C[C@@H]2C(=O)N[C@@H](Cc3ccccc3)C(=O)N2[C@@H]1c1ccc(O)cc1	-0.814	0.346 (inactive)	-0.0647	-0.0756	0.674	1.37	0.154	1.3	0.617	0.874	2.33	1.21	0.661	-0.0141	1.31	1.29	-0.208	0.233	0.304	-3.79 (inactive)
O=C(NN=C1C[C@@H](O)[C@@H](O)[C@@H]2[C@@H]3C(=O)N(c4ccc(F)cc4F)C(=O)[C@@H]3CC[C@@H]12)OCc1ccccc1	0.458	-0.662 (inactive)	0.0952	-0.123	0.129	0.229	0.3	0.661	0.272	0.247	0.419	0.117	-0.179	0.723	0.385	-0.191	-0.281	0.341	0.336	0.894 (inactive)
CC(C)(C)N1C(=O)[C@H]2[C@H]3[C@H](O)[C@H](O)CC(=NOCc4ccccc4)[C@@H]3CC[C@H]2C1=O	0.8	0.588 (inactive)	0.111	-0.131	0.675	0.384	0.532	1.17	0.831	0.694	0.94	0.808	-0.0913	0.921	0.785	0.742	0.0533	0.744	0.441	-1 (inactive)
